In PubChem BioAssay:
The source made the active and inactive calls.

How the values were obtained:
[1] = molecular target: Albumin (Bos taurus) (UniProt P02769); assay: bovine serum albumin binders on microarray, profiling panel, artefact control for SMM control protein annotation, biochemical, small-molecule microarray, Alexa647 label, 635/667 nm fluorescence (AID 1118); settings: BSA-A647 binding, fluorescence 635 nm, higher = more signal;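 further: score merges 667 nm emission intensity and signal-to-noise per printed compound spot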
[2] = small-molecule microarray binders of probe aXIP, primary screen, biochemical, NeuroSMM set, 635/667 nm fluorescence (AID 1119); settings: higher = more signal, called active from +8 up or from −8 down;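 further: probe is the protein aXip251-270 applied at 1 µg/mL to compound-printed slides; binding of probe to printed compounds measured as 667 nm fluorescence plus signal to noise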
[3] = small-molecule binders of probe aNOTCH3, primary screen, biochemical, small-molecule microarray, 635/667 nm fluorescence (AID 1120); settings: higher = more signal;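 further: probe is a biotin-tagged antibody raised against NOTCH3 rather than NOTCH3 protein; score merges spot fluorescence near 667 nm with spot signal to noise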
[4] = small-molecule binders of probe aNOTCH2, primary screen, biochemical, small-molecule microarray, 635/667 nm fluorescence (AID 1121); settings: higher = more signal;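 further: score merges feature fluorescence read at 667 nm with its signal to noise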
[5] = molecular target: Carbonic anhydrase 2 (Homo sapiens) (UniProt P00918); assay: CAII small-molecule binders, profiling panel, biochemical, small-molecule microarray, Alexa647-labelled CAII (AID 1122); settings: CAII-A647 binding fluorescence, higher = more signal
[6] = COS7 lysate on small-molecule microarray, probe aHis, 635 nm (AID 1123); settings: COS7 cell lysate, fluorescence, higher = more signal;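 further: z-score combines 667nm fluorescence intensity with signal-to-noise per printed compound spot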
[7] = compound binding in COS7 lysate, probe aLAP1, primary screen, cell lysate, small-molecule microarray (AID 1124); settings: probe aLAP1, fluorescence, higher = more signal;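 further: lysate comes from COS7 cells expressing LAP1 and is applied at 0.3 µg/mL; score merges spot fluorescence near 667 nm with signal-to-noise over triplicate slides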
[8] = tested on: Sam68 (KHDRBS1); assay: Sam68 small-molecule binders, primary screen, biochemical, small-molecule microarray, 635 nm fluorescence (AID 1125); settings: small-molecule microarray binding, higher = more signal;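 further: score merges 667 nm channel intensity with signal to noise over triplicate slides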
[9] = tested on: Chordin-like protein 2 (CHRDL2); assay: CHRDL2 small-molecule binders, primary screen, biochemical, small-molecule microarray, 635 nm fluorescence (AID 1126); settings: small-molecule microarray binding, fluorescence 635 nm; higher = more signal;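 further: printed compound slides probed with Chrdl2 protein at 4 µg/mL for 1 h at 4 C; score merges 667 nm emission intensity with signal to noise over three replicate slides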
[10] = molecular target: Concanavalin-A (Canavalia ensiformis) (UniProt P02866); assay: ConA small-molecule binders, primary screen, artefact control for SMM control protein annotation, biochemical, small-molecule microarray, Alexa647 label, 635 nm (AID 1127); settings: ConA-A647 binding fluorescence, higher = more signal;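 further: z combines 667 nm emission intensity with signal-to-noise across three replicate slides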
[11] = anti-His antibody binders, primary screen, artefact control for SMM control protein annotation, biochemical, small-molecule microarray, 635 nm fluorescence (AID 1128); settings: anti-His Alexa647 antibody binding, higher = more signal;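 further: score merges feature fluorescence with signal-to-noise for each printed compound spot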
[12] = tested on: Human papillomavirus type 1a E7 protein (residues 1-88); assay: HPV1a E7 small-molecule binders, primary screen, biochemical, small-molecule microarray, residues 1-88, 635 nm (AID 1129); settings: small-molecule microarray binding, fluorescence 635 nm; higher = more signal
[13] = molecular target: Focal adhesion kinase 1 (Homo sapiens) (UniProt Q05397); assay: small-molecule microarray binders of FAK, primary screen, biochemical, 635/667 nm fluorescence, BSA, DTT (AID 1130); settings: PTK2 binding, 635 nm fluorescence, higher = more signal;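 further: composite of spot emission at 667 nm and signal to noise over triplicate slides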
[14] = tested on: Fibrinogen (Alexa647-labelled); assay: fibrinogen binders on compound microarrays, profiling panel, artefact control for SMM control-protein annotation, biochemical, small-molecule microarray, 635/667 nm fluorescence (AID 1131); settings: fibrinogen-A647 binding fluorescence, higher = more signal;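 further: z-score merges 667 nm fluorescence with per-spot signal-to-noise over triplicate slides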
[15] = molecular target: Follistatin (Homo sapiens) (UniProt P19883); assay: follistatin binders on small-molecule microarrays, primary screen, biochemical, small-molecule microarray, 635/667 nm fluorescence (AID 1132); settings: FST binding, 635 nm fluorescence, higher = more signal
[16] = molecular target: Fibroblast growth factor 2 (Homo sapiens) (UniProt P09038); assay: FGF2 binders on small-molecule microarrays, primary screen, biochemical, small-molecule microarray, 635/667 nm fluorescence (AID 1133); settings: small-molecule microarray binding, FGF2, fluorescence 635/667; higher = more signal
[17] = mitochondrial membrane potential change in A549 cells, profiling panel, cell-based, JC-1 fluorescence, basal, 24 h, 100 nL (AID 1138); settings: higher = more signal;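 further: A549 lung adenocarcinoma cells under basal conditions with no added stimulus; test concentration not given here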
[18] = tested on: Lefty1; assay: Lefty1 binders on small-molecule microarrays, primary screen, biochemical, small-molecule microarray, 635/667 nm fluorescence (AID 1139); settings: small-molecule microarray binding, fluorescence 635/667; higher = more signal
[19] = tested on: wheat germ agglutinin (Triticum aestivum), Alexa647-labelled; assay: wheat germ agglutinin binders on compound microarrays, profiling panel, artefact control for SMM control-protein annotation, biochemical, small-molecule microarray, 635/667 nm fluorescence (AID 1140); settings: WGA-A647 binding, 635 nm fluorescence, higher = more signal;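 further: score merges 667 nm feature emission with signal to noise over triplicate slides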
[20] = molecular target: Luciferin 4-monooxygenase (Photinus pyralis) (UniProt P08659); assay: firefly luciferase enzyme inhibitors, primary screen, biochemical, luminescence, purified enzyme, 2006 set (AID 1141); settings: SteadyGlo luminescence, 30 min, higher = more signal, called active from +8 up or from −8 down;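 further: cell-free assay with purified firefly luciferase at 100 ng per well in PBS; test concentration not given here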
Sequence of Luciferin 4-monooxygenase (Photinus pyralis) (P08659 whole entry, looked up): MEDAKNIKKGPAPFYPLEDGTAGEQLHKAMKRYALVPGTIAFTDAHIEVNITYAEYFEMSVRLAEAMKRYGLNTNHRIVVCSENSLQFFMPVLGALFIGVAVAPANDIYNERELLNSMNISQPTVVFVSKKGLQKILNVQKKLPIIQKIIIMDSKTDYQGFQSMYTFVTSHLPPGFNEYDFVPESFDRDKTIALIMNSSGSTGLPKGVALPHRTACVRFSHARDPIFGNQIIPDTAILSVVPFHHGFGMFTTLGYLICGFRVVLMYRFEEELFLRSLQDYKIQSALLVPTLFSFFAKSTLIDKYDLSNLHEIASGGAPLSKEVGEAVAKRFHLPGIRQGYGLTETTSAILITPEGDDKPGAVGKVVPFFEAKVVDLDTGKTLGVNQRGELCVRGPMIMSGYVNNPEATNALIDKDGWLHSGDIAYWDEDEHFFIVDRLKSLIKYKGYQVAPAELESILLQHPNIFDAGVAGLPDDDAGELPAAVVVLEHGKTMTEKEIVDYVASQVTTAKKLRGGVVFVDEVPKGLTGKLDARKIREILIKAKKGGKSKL

Sequence of Concanavalin-A (Canavalia ensiformis) (P02866 whole entry, looked up): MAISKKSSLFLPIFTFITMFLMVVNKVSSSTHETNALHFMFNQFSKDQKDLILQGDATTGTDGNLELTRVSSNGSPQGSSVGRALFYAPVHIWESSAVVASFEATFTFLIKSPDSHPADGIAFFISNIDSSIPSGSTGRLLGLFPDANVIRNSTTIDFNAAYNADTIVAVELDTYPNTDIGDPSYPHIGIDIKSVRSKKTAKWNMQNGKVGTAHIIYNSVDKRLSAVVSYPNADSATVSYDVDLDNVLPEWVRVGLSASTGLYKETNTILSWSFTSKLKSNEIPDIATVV
Sequence of Albumin (Bos taurus) (P02769 whole entry, looked up): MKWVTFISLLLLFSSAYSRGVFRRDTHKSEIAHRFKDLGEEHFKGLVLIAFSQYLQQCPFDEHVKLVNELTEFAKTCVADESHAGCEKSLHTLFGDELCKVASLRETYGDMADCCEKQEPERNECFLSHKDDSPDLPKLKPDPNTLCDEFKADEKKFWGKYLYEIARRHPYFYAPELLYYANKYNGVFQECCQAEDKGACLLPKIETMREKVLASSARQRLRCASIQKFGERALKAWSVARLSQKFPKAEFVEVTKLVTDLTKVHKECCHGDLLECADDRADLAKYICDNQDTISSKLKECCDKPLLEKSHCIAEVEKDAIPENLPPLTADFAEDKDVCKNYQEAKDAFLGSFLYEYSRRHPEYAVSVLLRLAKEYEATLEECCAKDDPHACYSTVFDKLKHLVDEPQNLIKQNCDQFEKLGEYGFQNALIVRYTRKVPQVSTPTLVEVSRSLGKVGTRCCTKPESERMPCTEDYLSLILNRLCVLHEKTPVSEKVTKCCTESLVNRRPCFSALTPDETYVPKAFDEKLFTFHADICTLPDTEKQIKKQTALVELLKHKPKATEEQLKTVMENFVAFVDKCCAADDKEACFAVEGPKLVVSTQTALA
Sequence of Follistatin (Homo sapiens) (P19883 whole entry, looked up): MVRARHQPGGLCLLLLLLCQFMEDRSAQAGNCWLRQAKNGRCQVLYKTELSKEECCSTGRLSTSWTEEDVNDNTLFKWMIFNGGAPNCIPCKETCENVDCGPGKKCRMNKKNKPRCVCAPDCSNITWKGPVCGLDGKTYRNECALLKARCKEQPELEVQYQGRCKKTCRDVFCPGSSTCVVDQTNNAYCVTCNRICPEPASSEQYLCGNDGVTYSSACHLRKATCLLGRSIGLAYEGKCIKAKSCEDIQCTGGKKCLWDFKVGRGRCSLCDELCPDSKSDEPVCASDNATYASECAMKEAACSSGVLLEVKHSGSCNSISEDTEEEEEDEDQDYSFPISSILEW
Sequence of Focal adhesion kinase 1 (Homo sapiens) (Q05397 whole entry, looked up): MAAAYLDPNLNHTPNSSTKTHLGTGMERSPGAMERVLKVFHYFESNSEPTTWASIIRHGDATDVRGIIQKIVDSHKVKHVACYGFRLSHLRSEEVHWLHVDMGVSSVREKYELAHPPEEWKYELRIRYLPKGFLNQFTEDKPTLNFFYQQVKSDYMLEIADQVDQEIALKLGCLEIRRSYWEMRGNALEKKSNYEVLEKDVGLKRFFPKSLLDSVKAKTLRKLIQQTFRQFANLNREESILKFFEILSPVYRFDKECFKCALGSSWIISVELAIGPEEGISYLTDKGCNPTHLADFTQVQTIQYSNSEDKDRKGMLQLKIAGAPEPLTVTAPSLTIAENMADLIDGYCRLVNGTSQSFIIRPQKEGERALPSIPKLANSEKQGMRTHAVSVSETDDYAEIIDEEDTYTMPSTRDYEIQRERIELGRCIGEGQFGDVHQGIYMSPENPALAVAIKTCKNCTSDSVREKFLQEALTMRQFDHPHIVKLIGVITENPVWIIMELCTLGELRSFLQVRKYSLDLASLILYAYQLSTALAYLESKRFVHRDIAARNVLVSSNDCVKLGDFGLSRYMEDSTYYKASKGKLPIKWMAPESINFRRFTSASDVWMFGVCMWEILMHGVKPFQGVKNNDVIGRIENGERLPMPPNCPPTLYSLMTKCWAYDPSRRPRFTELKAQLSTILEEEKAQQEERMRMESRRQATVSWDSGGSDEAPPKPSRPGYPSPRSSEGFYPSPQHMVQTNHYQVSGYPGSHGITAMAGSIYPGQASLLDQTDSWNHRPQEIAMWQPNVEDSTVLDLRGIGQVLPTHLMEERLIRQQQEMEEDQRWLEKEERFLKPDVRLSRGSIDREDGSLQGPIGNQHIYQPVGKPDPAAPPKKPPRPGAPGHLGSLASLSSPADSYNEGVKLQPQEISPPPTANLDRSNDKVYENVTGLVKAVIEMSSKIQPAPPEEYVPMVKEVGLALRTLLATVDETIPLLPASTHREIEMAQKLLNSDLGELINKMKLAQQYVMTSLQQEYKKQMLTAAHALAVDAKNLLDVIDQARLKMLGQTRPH
Sequence of Fibroblast growth factor 2 (Homo sapiens) (P09038 whole entry, looked up): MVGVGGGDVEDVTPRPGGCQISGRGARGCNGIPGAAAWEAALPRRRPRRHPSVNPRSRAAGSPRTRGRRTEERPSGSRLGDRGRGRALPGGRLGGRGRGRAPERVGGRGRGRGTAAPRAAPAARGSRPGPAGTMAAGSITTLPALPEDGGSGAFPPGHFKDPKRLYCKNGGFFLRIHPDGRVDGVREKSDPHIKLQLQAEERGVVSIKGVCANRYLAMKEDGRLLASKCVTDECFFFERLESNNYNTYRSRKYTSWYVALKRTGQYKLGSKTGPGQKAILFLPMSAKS

SMILES	composite z-score [1]	composite Z-score [2]	composite z-score [3]	composite z-score [4]	composite z-score [5]	composite z-score [6]	composite z-score [7]	composite z-score [8]	composite z-score [9]	composite z-score [10]	composite z-score [11]	composite z-score [12]	composite z-score [13]	composite z-score [14]	composite z-score [15]	composite z-score [16]	z-score [17]	composite z-score [18]	composite z-score [19]	z-score [20]
CO[C@@H]1COC(=O)CC=C[C@@H](C)COC(=O)[C@H](COCc2ccccc2)NC(=O)CC=C[C@H]1C	-1.2	1.13 (inactive)	-0.111	-0.108	-0.788	-0.843	0.864	-0.597	1.48	-2.62	-0.105	-1.04	-0.765	-1.55	1.24	1.73	-0.378	1.57	-0.672	-0.336 (inactive)
CC(C)[Si]1(C(C)C)O[C@@H](c2ccccc2)c2cc(C3CC3)nc(-c3ccccc3)c21	0.23	-0.773 (inactive)	-0.16	-0.102	-0.169	0.423	0.202	-0.308	0.324	-0.77	-0.829	-0.466	-0.925	0.412	-0.165	-0.246	-0.271	-0.198	0.105	-0.471 (inactive)
O[C@@H](Cc1ccccc1)[C@H]1C2C=CCCC(c3ccccc3)=C2CN1Cc1cccc(Cl)c1 (stereo not given in full)	-0.158	0.257 (inactive)	-0.027	-0.0746	0.371	0.981	0.466	1.31	0.441	0.235	0.607	1.14	-0.0839	0.43	0.995	0.251	2.09	0.625	0.875	-2.22 (inactive)
COC(=O)C1(C)C=C2C(=C(c3ccccc3)C(=O)C2C)CN1 (stereo not given)	0.226	-0.107 (inactive)	-0.128	0.0633	0.479	0.895	-0.368	-0.999	-0.368	-1.06	1.57	0.0147	0.0183	0.494	-0.882	-0.253	-0.353	-1.5	0.264	1.89 (inactive)
CCCNC(=O)OC[C@H]1O[C@H](CCON=CC[C@@H]2C=C[C@H](OC(C)=O)[C@@H](COC(C)=O)O2)C=C[C@@H]1Oc1ccc(OC)cc1	0.619	-0.263 (inactive)	0.0131	-0.14	-0.0893	0.0884	0.394	0.911	0.593	0.0162	0.731	0.535	0.474	0.733	0.461	0.693	-1.16	0.561	0.462	0.985 (inactive)
CCOC(=O)C1=CC[C@H]2C(=O)N(CC)C(=O)[C@@H]12	0.343	0.806 (inactive)	0.0242	-0.0866	0.522	1.01	0.111	1.09	0.363	0.65	0.299	0.775	-0.0436	0.775	0.269	0.218	-1.1	0.443	0.433	1.69 (inactive)
